The values that follow come from PubChem BioAssay (NCATS).

Unmarked numbers belong to inactive results. Records with an inconclusive call do not appear. Activity calls are given as the source filed them. Unless noted, calls come from the whole dose curve; as a rule, active = well fitted curve in the direction sought with a large enough effect; inconclusive = small, poorly fitted or top-dose-only effect, or another doubt; inactive = no such curve, though single readings can be large; an effect the other way counts as inactive or inconclusive.

Assay [1] can be described thus: Drug repurposing screens with cells derived from glioblastoma tumor samples (AID 1345199). For activity, negative = cell killing: % is set by controls: 0 for no effect and ±100 for the full control effect. Note: nearly all actives have a fitted effect of over 40% in size. Note: potency is the fitted concentration of half-maximal effect. As to conditions: GBM patient neurospheres viability, ATP luminescence, 48 h. A digest of the protocol:
(§1)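 Four patient lines of CD133+ GBM neurospheres were screened at several concentrations; hits were retested in those lines plus three slower-growing GBM lines, using 48-hour treatment and ATP-based viability.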

Another assay relates to astro (control astrocytes). The description is as above. As to conditions: viability, ATP luminescence, 48 h; series mostly up to 45.9 µM. In a few lines: as §1
A further assay has as its system OV90. In words: Primary qHTS to identify gynecologic anti-cancer compounds using libraries of approved drugs and bioactive compounds (AID 1345084). Note: nearly all actives have a fitted effect of over 55% in size. Note: potency is the fitted concentration of half-maximal effect. The note with it: Gynecologic cancer cell panel viability, ATPlite luminescence, 48 h; series mostly up to 57.5 µM. A digest of the protocol: (§2)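 ATP-based viability (ATPlite), 1,000 cells/well, 16 h pre-incubation, 48 h compound at 37 C, 5% CO2, 15 min RT before read.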
On the technique in general: Quantitative high-throughput screening tests each substance at several concentrations.

The nature of assay [2]: qHTS assay to identify inhibitors of the type 1 interferon - major histocompatibility complex class I in skeletal muscle: Counter screen cell viability and HiBit confirmation (AID 1347412). Note: % is set by controls: 0 for no effect and ±100 for the full control effect; nearly all actives have a fitted effect of over 60% in size. As to conditions: iHSKM muscle cells + IFN-b, HiBiT or CellTiter-Glo, 24 h; Potency: HiBiT unless noted; Viability, at 45.9 µM (top of the series). A digest of the protocol: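 Myoblasts (C25cl48, HLA-B HiBiT) seeded in medium without dexamethasone, IFN-b 4 ng/ml added except unstimulated columns; 1 hr later compounds pinned (12-pt 1:3, top 46 uM final). Incubated 24 hrs, lysed 10 min, luminescence measured.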

For the next assay, the system named is PA-1. Briefly: Primary qHTS to identify gynecologic anti-cancer compounds using libraries of approved drugs and bioactive compounds (AID 1345084). Note: nearly all actives have a fitted effect of over 55% in size. Note: potency is the fitted concentration of half-maximal effect. The note with it: Gynecologic cancer cell panel viability, ATPlite luminescence, 48 h; series mostly up to 57.5 µM. A digest of the protocol:
as §2

For a further assay, the system named is SKOV3. The assay is described as above. The note with it: Gynecologic cancer cell panel viability, ATPlite luminescence, 48 h; series mostly up to 57.5 µM. In a few lines:
as §2
(In ATP-based viability assays light output follows the ATP content of the culture.)

The subject of the next assay is Tov-21-G. Described as above. The note with it: Gynecologic cancer cell panel viability, ATPlite luminescence, 48 h; series mostly up to 57.5 µM. In a few lines: as §2
The subject of the next assay is Tov112D. Described as above. The note with it: Gynecologic cancer cell panel viability, ATPlite luminescence, 48 h; series mostly up to 57.5 µM. A digest of the protocol: as §2
A further assay deals with JEG-3. The description is as above. As to conditions: Gynecologic cancer cell panel viability, ATPlite luminescence, 48 h; series mostly up to 57.5 µM. In a few lines: as §2
Assay [3] deals with Nuclear receptor subfamily 1 group I member 2 (Rattus norvegicus) (UniProt Q9R1A7). In words: qHTS assay for small molecule activators of the rat pregnane X receptor (rPXR) signaling pathway (AID 651751; call rule not given here; note: 0% is about no effect). As to conditions: rPXR reporter cells, luciferase (One-Glo), 24 h.
Chain of Nuclear receptor subfamily 1 group I member 2 (Rattus norvegicus) (Q9R1A7 whole entry, looked up): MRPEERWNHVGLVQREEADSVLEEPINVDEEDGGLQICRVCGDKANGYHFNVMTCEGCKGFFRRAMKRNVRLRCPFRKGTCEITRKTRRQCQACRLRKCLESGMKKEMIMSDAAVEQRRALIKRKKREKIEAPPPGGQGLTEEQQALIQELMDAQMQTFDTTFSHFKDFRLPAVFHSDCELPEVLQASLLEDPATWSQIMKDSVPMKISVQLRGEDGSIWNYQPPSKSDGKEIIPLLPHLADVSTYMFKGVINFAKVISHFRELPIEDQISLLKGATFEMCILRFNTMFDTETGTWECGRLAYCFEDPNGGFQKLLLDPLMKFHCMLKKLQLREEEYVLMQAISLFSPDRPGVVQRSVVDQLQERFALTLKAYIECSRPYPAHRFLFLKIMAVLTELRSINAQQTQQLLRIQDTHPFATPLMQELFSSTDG
Setting [4] is: at 45.9 µM (top of the series), tumour line B.
Where [5] appears, read: at 45.9 µM (top of the series), tumour line D.
[6] abbreviates: at 46 µM (top of the series), tumour line A.
Where [7] appears, read: at 46.1 µM (top of the series), tumour line C.

Regarding `CC1(C)CCC(NC(=O)[C@@H](N)CCC(=O)O)CC1`, the activity, negative = cell killing is -9.8% in assay [1] (setting [4]), -20.2% in assay [1] (setting [5]), -26.1% in assay [1] (setting [6]) and -24.2% in assay [1] (setting [7]). Also, in the assay on astro, the Potency entry is “inactive”.

As to `COc1cc(C=C2CCC/C(=C\c3ccc(O)c(OC)c3)C2=O)ccc1O`, the Potency entry (in the assay on OV90; in assay [2]) was “inactive” in each case. Moreover, in the assay on astro, the Potency was 20 µM (active).

Take `CNCCC=C1c2ccccc2CCc2ccccc21`: the activity, negative = cell killing in assay [1] (setting [7]) was -6.98%. Besides, the results for the Potency (in [1] (tumour line A); in assay [1] (tumour line B); in the assay with astro) were 6.31 µM (active), 22.4 µM (active) and 11.2 µM (active), respectively.

On to `C[C@@H]1CN(CCCn2c3ccccc3c3ccccc32)C[C@H](C)N1`, for which the Potency was 25.1 µM (active) in the assay with OV90 and 12.6 µM (active) with astro.

With `CCC(NC(C)C)C(O)c1ccc(O)c(O)c1` (centres undefined), the activity, negative = cell killing in assay [1] (setting [4]) was -1.77%; in [1] (setting [5]), 12.5%; in assay [1] (setting [6]), -20.2%; in [1] (setting [7]), -19.2%. Further, the Potency entry in the assay with astro is “inactive”.

Take `C[n+]1c2cc(N)ccc2cc2ccc(N)cc21` (tested in a mixture with another compound): the Potency is 5.01 µM (active) in the assay with PA-1; 12.6 µM (active) with SKOV3; 28.2 µM (active) in the assay with Tov-21-G; 35.5 µM (active) in assay [1] (tumour line A); 11.2 µM (active) in [1] (tumour line B); 5.01 µM (active) in [1] (tumour line D). The Potency in the assay with astro was 11.2 µM (active). In assay [1] (setting [7]), the activity, negative = cell killing was -16%.

In the case of `CC(=O)O[C@H]1C[C@@H]2CC[C@@H]3[C@H](CC[C@@]4(C)[C@H]3C[C@H]([N+]3(C)CCCCC3)[C@@H]4OC(C)=O)[C@@]2(C)C[C@@H]1[N+]1(C)CCCCC1`, the activity, negative = cell killing in assay [1] (setting [4]) is 7.88%; in assay [1] (setting [5]), -21.6%; in assay [1] (setting [6]), -27.9%; in assay [1] (setting [7]) it was -11.1%. Besides, in the assay with astro, the Potency result is “inactive”.

As for `CCCn1c(=O)[nH]c(=O)c2[nH]cnc21`, the activity, negative = cell killing is -19.3% in assay [1] (setting [4]), 9.35% in assay [1] (setting [5]), -17.3% in [1] (setting [6]) and -18.8% in [1] (setting [7]). Moreover, in the assay with astro, the Potency result is “inactive”.

For the molecule `CCCCCCCCCCCCCCCC[N+](C)(C)CC`, the Potency is 22.4 µM (active) with OV90; 10 µM (active) in the assay with PA-1; 2.51 µM (active) with SKOV3; 10 µM (active) in the assay on Tov-21-G; 28.2 µM (active) with Tov112D; 5.62 µM (active) in the assay on astro.

`COC(=O)[C@H]1[C@H]2C[C@H]3c4[nH]c5ccccc5c4CCN3C[C@H]2CC[C@@H]1O`: the activity, negative = cell killing in assay [1] (setting [4]) is -4.34%; in assay [1] (setting [5]), -13.5%; in assay [1] (setting [7]), 4.13%. Moreover, the Potency entry with astro was “inactive”.

Consider `C1CCc2nnnn2CC1`, for which the activity, negative = cell killing in assay [1] (setting [4]) is -2.41%; in assay [1] (setting [5]), -3.11%; in assay [1] (setting [6]), -28.5%; in assay [1] (setting [7]), -27%. In addition, in the assay on astro, the Potency entry was “inactive”.

On to `CC(C)(C(=O)c1cccnc1)c1cccnc1`, for which the Potency result in the assay with OV90, in the assay with PA-1, with SKOV3, in the assay with Tov-21-G, with Tov112D and in the assay with astro was “inactive” in each case. Moreover, the activity, negative = cell killing was -7.19% in [1] (at 20 µM (top of the series), tumour line C); -14.8% in assay [1] (at 21.2 µM (top of the series), tumour line B); -8.11% in assay [1] (at 21.2 µM (top of the series), tumour line D); -19.8% in assay [1] (at 21.3 µM (top of the series), tumour line A).

In the case of `CC(C)COC(=O)OCN1C(=O)CN(CCN2CC(=O)N(COC(=O)OCC(C)C)C(=O)C2)CC1=O`, the activity, negative = cell killing was -7.7% in assay [1] (setting [4]), -16.2% in [1] (setting [5]), -10.8% in assay [1] (setting [6]) and -11% in assay [1] (setting [7]). Further, the Potency result with astro is “inactive”.

With `C[C@@H]1C(=O)NC2=Nc3cccc(Cl)c3CN21`, the activity, negative = cell killing in [1] (setting [4]) is -5.98%; in assay [1] (setting [5]), -24.2%; in [1] (setting [7]), -18.1%. Further, the Potency result in the assay with astro is “inactive”.

`COc1cc(NS(C)(=O)=O)ccc1Nc1c2ccccc2nc2ccccc12`: in the assay with astro, the Potency was 11.2 µM (active).

With `CCCCCCC[N+](CC)(CC)CCCCc1ccc(Cl)cc1`, the Potency in the assay on OV90 is 10 µM (active); in the assay with PA-1, 4.47 µM (active); with Tov-21-G, 20 µM (active); in the assay on astro it was 8.91 µM (active).

In the case of `Nc1cc(Cl)c(NC2=NCCN2)c(Cl)c1`, the activity, negative = cell killing was -8.4% in [1] (setting [4]), -1.45% in [1] (setting [5]), -27.8% in [1] (setting [6]) and -9.7% in assay [1] (setting [7]). For the same molecule, the Potency result with astro was “inactive”.

In the case of `COCc1c(C(C)C)nc(C(C)C)c(/C=C/[C@@H](O)C[C@@H](O)CC(=O)O)c1-c1ccc(F)cc1`, the Potency was 1.78 µM (active) in the assay on OV90; 2.82 µM (active) in the assay with PA-1; 7.08 µM (active) in the assay with Tov-21-G; 3.16 µM (active) in the assay on Tov112D; 0.1 µM (active) in the assay with astro.

With `Oc1c(I)cc(Cl)c2cccnc12`, the Potency entry in the assay with JEG-3 was “inactive”. The activity, negative = cell killing in [1] (setting [7]) was -11.9%. The Potency in assay [1] (tumour line A) and in [1] (tumour line B) was 17.8 µM (active) each time. Further, the max response in assay [3] is -1.19%.

`O=C(O)c1cc2cc(Cc3cccnc3)ccc2o1`: the activity, negative = cell killing in [1] (setting [4]) is -16.4%; in [1] (setting [5]), -17.6%. Also, in the assay on astro, the Potency entry is “inactive”.
